# Source: PubChem BioAssay (Tox21)
# Where “and” joins values, the source holds several entries; their conditions need not be identical. Identical values can stand only once. Results filed as inconclusive are left out. Calls of active or inactive are those of the source. Calls follow the shape of the dose curve; as a rule, active = well fitted cell-killing curve with a large enough effect in the repeat runs; inconclusive = weak or mixed curves, or effect the other way; inactive = no such curve, though single readings can be large or run the other way.
# Experiment: qHTS assay to identify small molecule antagonists of the peroxisome proliferator-activated receptor gamma (PPARg) signaling pathway - cell viability counter screen (AID 743194); also: nearly all actives have a fitted effect of over 55% in size
# Conditions: PPARg-bla HEK293H viability, CellTiter-Glo luminescence, 17 h, co-treated with 50 nM rosiglitazone; series mostly up to 62.6 µM; activity change, negative = cytotoxicity: at the top concentration
# Text: U.S. Tox21 Program National Center for Advancing Translational Sciences [NCATS] NIH Chemical Genomics Center [NCGC] U.S. Environmental Protection Agency [EPA] National Institutes of Environmental Health Sciences [NIEHS] National Toxicology Program [NTP] U.S. Food and Drug Administration [FDA] Tox21 Assay Overview: The peroxisome proliferator-activated receptors (PPARs) are lipid-activated transcription factors of the nuclear receptor superfamily with three distinct subtypes namely PPAR alpha, PPAR delta (also called PPAR beta) and PPAR gamma (PPARg). All these subtypes heterodimerize with Retinoid X receptor (RXR) and these heterodimers regulate transcription of various genes. PPAR-gamma receptor (glitazone receptor) is involved in the regulation of glucose and lipid metabolism. To identify the compounds that activate PPAR-gamma signaling, GeneBLAzer PPAR gamma UAS-bla HEK293H cell line (Invitrogen, Carlsbad, CA, USA) containing a beta-lactamase reporter gene under the control of an Upstream Activator Sequence (UAS) was used to screen the Tox21 compound library. The cytotoxicity of the Tox21 compound library against the PPARg-bla cell line was tested in parallel by measuring the cell viability using CellTiter-Glo assay in the same wells.
# Tox21 Assay Protocol Summary: PPARg-bla cells were dispensed at 3000 cells/5uL/well in 1536-well black wall/clear bottom plates using a Multidrop Combi (Thermo Fisher Scientific, Waltham, MA) dispenser. After the assay plates were incubated at 37 C and 5% CO2 for 5 h, 23 nL of compounds dissolved in DMSO, positive controls or DMSO only was transferred to the assay plate by a Pintool station (Kalypsys, San Diego, CA), followed by addition of 1ul Rosiglitazone (50 nM, final concentration in the wells). The assay plates were incubated at 37 C for 17 h, and then 1 uL of LiveBLAzerTM B/G FRET substrate was added using a Bioraptr Flying Reagent Dispenser (FRD) workstation (Beckman Coulter, Indianapolis, IN, USA). The assay plates were incubated at room temperature for 1 h and fluorescence intensity was measured by an Envision plate reader (PerkinElmer, Shelton, CT). For cell viability readout that measures cytotoxicity, 4 ul/well of CellTiter-Glo reagent was added into the assay plates using a Flying Reagent Dispenser. After 30 min incubation at room temperature, the luminescence intensity in the plates was measured using a ViewLux plate reader (PerkinElmer).
# % is scaled to controls: 0 for no effect and ±100 for the full control effect; potency is read from the fitted curve at half-maximal effect.
SMILES,Potency,"activity change, negative = cytotoxicity"
Cc1cc(C(C)(C)C)c(O)c(C(C)(C)C)c1,inactive,–
NC(=Nc1ccccc1)Nc1ccccc1,–,2.3% (inactive)
CC1=CC(=O)c2ccccc2C1=O,11 µM (active) and 26.6 µM (active),–
N[C@@H]1CONC1=O,–,9% (inactive)
CC(C(O)c1ccc(O)cc1)N1CCC(Cc2ccccc2)CC1 (stereo not given),–,-1.44% (inactive)
C=C(C)C(=O)O,inactive,–
CN1C(=O)c2ccc([N+](=O)[O-])cc2C1=O,–,-4.47% (inactive)
CC(=O)Nc1ccc(C(=O)CCl)cc1,13.8 µM (active),–
NNCCc1ccccc1,inactive,–
CC(=O)OCC1=C(C(=O)O)N2C(=O)[C@@H](NC(=O)Cc3cccs3)[C@H]2SC1,–,9.9% (inactive)
COc1nc(C)nc(Cl)c1NC1=NCCN1,–,4.61% (inactive)
Nc1nc2ccccc2[nH]1,inactive,–
CCC(CO)(CO)COCC(CC)(CO)CO,–,13.4% (inactive)
C[N+]1([O-])CCOCC1,–,5.64% (inactive)
CC(=O)C1=C(C)[C@@H]2C[C@@]3(C1)[C@H](C)CC[C@H]3C2(C)C,inactive,–
O=C(O[C@@H]1Cc2c(O)cc(O)cc2O[C@@H]1c1cc(O)c(O)c(O)c1)c1cc(O)c(O)c(O)c1,inactive,–
Nc1ccc2cc3ccccc3cc2c1,inactive,–
CC1COc2c(N3CCN(C)CC3)c(F)cc3c(=O)c(C(=O)O)cn1c23 (stereo not given),–,-3.4% (inactive)
CCOC(=O)C(C)C(C)=O (stereo not given),–,-15.6% [at 81.1 µM] (inactive)
c1ccc2c(c1)CCCC2C1=NCCN1 (stereo not given),–,5.5% (inactive)

SMILES,Potency,"activity change, negative = cytotoxicity"
CCN(CC)CCOc1ccc(/C(=C(\Cl)c2ccccc2)c2ccccc2)cc1,17.7 µM (active),–
CCc1ccc(C(c2ccc(CC)cc2)C(Cl)Cl)cc1,–,-1.66% (inactive)
CC(=O)CC(=O)Nc1ccc2[nH]c(=O)[nH]c2c1,–,4% (inactive)
O=C(Nc1ccccc1SSc1ccccc1NC(=O)c1ccccc1)c1ccccc1,–,-26.6% (inactive)
COC(=O)/C=C/c1ccccc1,–,1.57% (inactive)
C=CC(=O)OCCCCCCOC(=O)C=C,–,-41.5% (inactive)
Cc1cc(Cc2cc(C)cc(C(C)(C)C)c2O)c(O)c(C(C)(C)C)c1,12.4 µM (active) and 11 µM (active),–
O=C(O)CCc1ccccc1,–,-9.28% (inactive)
O=Cc1ccc(Cl)cc1,–,-1.14% (inactive)
NCCCCCC(=O)O,–,-4.85% (inactive)
CCOc1ccccc1C(N)=O,inactive,–
CCCC(=O)c1ccccc1,–,7.19% (inactive)
O=C(O)CP(=O)(O)O,–,-5.89% (inactive)
C=CS(=O)(=O)O,–,-2.61% [at 81.1 µM] (inactive)
NC(N)=NC(=O)Cc1c(Cl)cccc1Cl,–,2.4% (inactive)
CCN(CC)c1ccc2c(C)cc(=O)oc2c1,inactive,–
CCC(C)(Oc1ccc(C2(c3ccc(OC(C)(CC)C(=O)O)cc3)CCCCC2)cc1)C(=O)O (stereo not given),–,-3.84% (inactive)
CCCCOCCOC(=O)c1ccccc1C(=O)OCCOCCCC,inactive,–
OCCN1CCNCC1,–,2.1% [at 81.1 µM] (inactive)
CC(C)CCOCc1ccccc1,–,1.83% (inactive)
